According to PubChem BioAssay (Tox21):
“And” between values parts separate entries of the source, which are not always exact repeats. Equal values may be shown once. More than one record can exist for a structure, and the calls need not agree. The source made the active and inactive calls. Unless noted, calls come from the whole dose curve; as a rule, active = well fitted curve in the direction sought with a large enough effect in the repeat runs; inconclusive = weak or mixed curves; inactive = no such curve, though single readings can be large; an effect the other way counts as inactive or inconclusive.

What was measured:
[1] = qHTS assay to identify small molecule antagonists of the thyroid receptor (TR) signaling pathway - cell viability counter screen (AID 743064); note: nearly all actives have a fitted effect of over 50% in size; note: potency is the fitted concentration of half-maximal effect
Method in brief: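 GH3.TRE-Luc rat pituitary cells carrying a TRE-luciferase reporter were treated with compound plus 1 nM T3 (final) for 23.5 h at 37 °C. Viability was then read in the same wells by CellTiter-Fluor fluorescence after a further 30 min.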

[2] = qHTS assay to identify small molecule antagonists of the thyroid receptor (TR) signaling pathway (AID 743065); note: nearly all actives have a fitted effect of over 55% in size; note: potency is the fitted concentration of half-maximal effect
Method in brief: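 Antagonism measured as loss of luciferase signal in GH3 cells stably carrying a TRE-luciferase reporter, co-treated with compound and T3 (1 nM final) for 23.5 h at 37 C. Viability was read in the same well by CellTiter-Fluor.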

[3] = test system: thyroid hormone receptor (rat, GH3 cells); experiment: qHTS assay to identify small molecule agonists of the thyroid receptor (TR) signaling pathway (AID 743066; calls by dose curve)
Aromatase (Homo sapiens) = Aromatase (Homo sapiens) (UniProt P11511); experiment: qHTS assay to identify aromatase inhibitors (AID 743083); note: nearly all actives have a fitted effect of over 55% in size; note: potency is the fitted concentration of half-maximal effect
Aromatase (Homo sapiens), sequence (P11511 whole entry, looked up): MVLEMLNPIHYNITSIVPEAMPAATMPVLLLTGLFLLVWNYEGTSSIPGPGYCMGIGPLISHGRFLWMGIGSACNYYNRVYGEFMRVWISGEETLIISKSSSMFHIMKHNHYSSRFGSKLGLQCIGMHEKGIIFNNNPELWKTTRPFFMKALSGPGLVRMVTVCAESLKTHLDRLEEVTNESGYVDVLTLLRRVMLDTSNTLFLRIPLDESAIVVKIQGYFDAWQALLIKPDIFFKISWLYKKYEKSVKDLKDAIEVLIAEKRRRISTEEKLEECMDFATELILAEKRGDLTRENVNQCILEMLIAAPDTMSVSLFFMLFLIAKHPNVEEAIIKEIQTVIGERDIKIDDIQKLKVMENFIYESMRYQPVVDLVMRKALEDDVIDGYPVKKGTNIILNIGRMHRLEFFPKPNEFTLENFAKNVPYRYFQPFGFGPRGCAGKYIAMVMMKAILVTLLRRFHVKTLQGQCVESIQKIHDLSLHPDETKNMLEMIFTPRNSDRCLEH

[4] = qHTS assay to identify aromatase inhibitors - cell viability counter screen (AID 743084);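 note: cells stimulated with testosterone during compound exposure; nearly all actives have a fitted effect of over 55% in size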; note: potency is the fitted concentration of half-maximal effect
[5] = target: Aryl hydrocarbon receptor (Homo sapiens) (UniProt P35869); experiment: qHTS assay to identify small molecule that activate the aryl hydrocarbon receptor (AhR) signaling pathway (AID 743085); note: nearly all actives have a fitted effect of over 15% in size; note: potency is the fitted concentration of half-maximal effect;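 for activation: HG2L7.5c1 human HepG2 liver cells with stably integrated DRE-driven firefly reporter; series mostly up to about 70 µM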
Aryl hydrocarbon receptor (Homo sapiens), sequence (P35869 whole entry, looked up): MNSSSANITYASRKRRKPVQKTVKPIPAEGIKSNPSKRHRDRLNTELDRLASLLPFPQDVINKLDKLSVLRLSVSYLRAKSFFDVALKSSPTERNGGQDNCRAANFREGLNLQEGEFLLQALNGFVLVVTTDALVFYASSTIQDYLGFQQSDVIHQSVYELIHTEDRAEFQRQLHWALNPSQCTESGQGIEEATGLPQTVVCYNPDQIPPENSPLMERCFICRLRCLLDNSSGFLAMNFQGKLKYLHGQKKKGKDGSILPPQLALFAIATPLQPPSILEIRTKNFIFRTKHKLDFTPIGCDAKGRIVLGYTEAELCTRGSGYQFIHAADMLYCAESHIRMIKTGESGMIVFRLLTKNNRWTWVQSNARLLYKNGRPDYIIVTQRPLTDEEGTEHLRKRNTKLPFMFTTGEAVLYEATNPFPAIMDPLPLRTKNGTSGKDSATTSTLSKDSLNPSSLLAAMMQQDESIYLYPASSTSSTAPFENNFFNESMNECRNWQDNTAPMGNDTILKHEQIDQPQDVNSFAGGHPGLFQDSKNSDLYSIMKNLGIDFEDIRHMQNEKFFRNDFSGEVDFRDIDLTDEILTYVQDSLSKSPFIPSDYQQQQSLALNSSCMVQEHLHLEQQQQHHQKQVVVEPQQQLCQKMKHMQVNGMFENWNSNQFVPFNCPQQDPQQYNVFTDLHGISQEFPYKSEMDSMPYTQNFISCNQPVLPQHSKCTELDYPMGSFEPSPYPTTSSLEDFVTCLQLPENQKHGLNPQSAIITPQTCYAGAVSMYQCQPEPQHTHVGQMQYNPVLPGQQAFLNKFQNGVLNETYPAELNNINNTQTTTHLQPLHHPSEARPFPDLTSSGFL
Method in brief: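 HepG2 cells (HG2L7.5c1) stably carrying a firefly luciferase reporter driven by 20 dioxin responsive elements were exposed to compound for 24 h at 37C after a 5 h settling period; luminescence rise (ONE-Glo) indicated activation.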

[6] = qHTS assay to identify small molecule that activate the aryl hydrocarbon receptor (AhR) signaling pathway - cell viability counter screen (AID 743086); note: nearly all actives have a fitted effect of over 45% in size; note: potency is the fitted concentration of half-maximal effect
Method in brief: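 Cytotoxicity counter screen: CellTiter-Fluor signal (30 min, 37 C) in 4000 HepG2 cells/well carrying the DRE-luciferase reporter, following 24 h compound exposure at 37 C.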

[7] = qHTS assay for small molecule agonists of the antioxidant response element (ARE) signaling pathway - cell viability counter screen (AID 743203; calls by dose curve; note: nearly all actives have a fitted effect of over 55% in size; note: potency is the fitted concentration of half-maximal effect)
Method in brief: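 HepG2 cells carrying ARE-driven beta-lactamase; 2,000 cells/well; 5 hrs plating; compound pinned from DMSO; 16 hrs 37C/5% CO2; CellTiter-Glo added; 30 min RT; luminescence.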

[8] = qHTS assay to identify small molecule antagonists of the estrogen receptor alpha (ER-alpha) signaling pathway - cell viability counter screen (AID 743074; calls by dose curve;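 note: HEK293 cells carrying ER-alpha-UAS-bla reporter stimulated with 17beta-estradiol; nearly all actives have a fitted effect of over 45% in size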; note: potency is the fitted concentration of half-maximal effect)
[9] = target: Estrogen receptor (Homo sapiens) (UniProt P03372); experiment: qHTS assay to identify small molecule agonists of the estrogen receptor alpha (ER-alpha) signaling pathway (AID 743075; calls by dose curve;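 note: HEK293 GripTite cells with ER-alpha and UAS-driven beta-lactamase reporter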; note: potency is the fitted concentration of half-maximal effect)
Estrogen receptor (Homo sapiens), sequence (P03372 whole entry, looked up): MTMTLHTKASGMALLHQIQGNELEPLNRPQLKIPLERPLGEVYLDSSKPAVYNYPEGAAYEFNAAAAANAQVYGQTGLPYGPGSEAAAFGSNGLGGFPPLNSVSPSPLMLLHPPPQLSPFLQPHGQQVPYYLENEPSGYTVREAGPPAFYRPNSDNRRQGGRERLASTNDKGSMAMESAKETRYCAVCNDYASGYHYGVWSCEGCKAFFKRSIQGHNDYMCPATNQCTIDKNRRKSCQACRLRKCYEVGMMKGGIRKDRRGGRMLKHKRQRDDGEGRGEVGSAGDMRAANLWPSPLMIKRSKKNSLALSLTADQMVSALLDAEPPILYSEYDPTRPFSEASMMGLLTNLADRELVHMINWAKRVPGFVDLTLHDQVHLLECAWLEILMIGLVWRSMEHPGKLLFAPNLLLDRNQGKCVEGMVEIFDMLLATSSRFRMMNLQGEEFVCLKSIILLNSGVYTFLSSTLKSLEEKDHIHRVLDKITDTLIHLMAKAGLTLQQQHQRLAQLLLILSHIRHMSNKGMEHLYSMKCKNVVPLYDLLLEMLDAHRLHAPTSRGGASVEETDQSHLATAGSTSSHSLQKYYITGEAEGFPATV

[10] = qHTS assay to identify small molecule antagonists of the estrogen receptor alpha (ER-alpha) signaling pathway using the BG1 cell line (AID 743080; calls by dose curve;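 note: BG1 cells stimulated with 17beta-estradiol alongside compound; nearly all actives have a fitted effect of over 25% in size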; note: potency is the fitted concentration of half-maximal effect)
Method in brief: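 BG1-Luc-4E2 cells (endogenous full-length ER-alpha, stable 4×ERE-luciferase) were starved 5 days in phenol-red-free medium with 10% charcoal-stripped FBS, plated 24 h, then given compound plus 17beta-estradiol for 21.5 h at 37 C; ONE-Glo luminescence read after 30 min.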

[11] = qHTS assay to identify small molecule antagonists of the estrogen receptor alpha (ER-alpha) signaling pathway using the BG1 cell line - cell viability counter screen (AID 743081);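 note: compound given together with 17beta-estradiol as the ER stimulus; nearly all actives have a fitted effect of over 45% in size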; note: potency is the fitted concentration of half-maximal effect
[12] = qHTS assay to identify small molecule antagonists of the peroxisome proliferator-activated receptor gamma (PPARg) signaling pathway - cell viability counter screen (AID 743194); settings: Potency: co-treated with 50 nM rosiglitazone unless noted; note: nearly all actives have a fitted effect of over 55% in size; note: potency is the fitted concentration of half-maximal effect
Method in brief: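 Viability was measured as CellTiter-Glo luminescence in GeneBLAzer PPARg UAS-bla HEK293H cells. These cells had been exposed 17 h at 37 C to compounds together with rosiglitazone at 50 nM final, with the beta-lactamase readout taken in the same wells.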

[13] = qHTS assay for small molecule activators of the heat shock response signaling pathway - cell viability counter screen (AID 743209); note: nearly all actives have a fitted effect of over 50% in size; note: potency is the fitted concentration of half-maximal effect
Method in brief: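 Luminescence from CellTiter-Glo, added after the beta-lactamase FRET read, gave the viability signal. Cells were HSE-bla HeLa treated with DMSO-dissolved compounds for 5 h at 37 C following overnight plating.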

[14] = target: Estrogen receptor (Homo sapiens) (UniProt P03372); experiment: qHTS assay to identify small molecule antagonists of the estrogen receptor alpha (ER-alpha) signaling pathway (AID 743069; active = well fitted curve in the direction sought with a large enough effect in the signal ratio in the repeat runs, not every such curve was filed as active; inconclusive = weak or mixed curves, or effect the other way; inactive = no such curve, though single readings can be large or run the other way; the % refers to the signal ratio; note: potency is the fitted concentration of half-maximal effect)
Method in brief: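 ER-alpha-UAS-bla GripTite HEK293 line; 2% charcoal-stripped FBS overnight; plated, 4 hr 37C/5% CO2; cpd in DMSO + 17beta-estradiol, 18 hr 37C; LiveBLAzer B/G FRET substrate 2 hr RT; fluorescence intensity.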

[15] = target: Estrogen receptor (Homo sapiens) (UniProt P03372); experiment: qHTS assay to identify small molecule agonists of the estrogen receptor alpha (ER-alpha) signaling pathway using the BG1 cell line (AID 743079); note: nearly all actives have a fitted effect of over 20% in size; note: potency is the fitted concentration of half-maximal effect
[16] = target: Peroxisome proliferator-activated receptor gamma (Homo sapiens) (UniProt P37231); experiment: qHTS assay to identify small molecule antagonists of the peroxisome proliferator-activated receptor gamma (PPARg) signaling pathway (AID 743191; calls by dose curve; note: series mostly up to about 63 µM; nearly all actives have a fitted effect of over 30% in size)
Peroxisome proliferator-activated receptor gamma (Homo sapiens), sequence (P37231 whole entry, looked up): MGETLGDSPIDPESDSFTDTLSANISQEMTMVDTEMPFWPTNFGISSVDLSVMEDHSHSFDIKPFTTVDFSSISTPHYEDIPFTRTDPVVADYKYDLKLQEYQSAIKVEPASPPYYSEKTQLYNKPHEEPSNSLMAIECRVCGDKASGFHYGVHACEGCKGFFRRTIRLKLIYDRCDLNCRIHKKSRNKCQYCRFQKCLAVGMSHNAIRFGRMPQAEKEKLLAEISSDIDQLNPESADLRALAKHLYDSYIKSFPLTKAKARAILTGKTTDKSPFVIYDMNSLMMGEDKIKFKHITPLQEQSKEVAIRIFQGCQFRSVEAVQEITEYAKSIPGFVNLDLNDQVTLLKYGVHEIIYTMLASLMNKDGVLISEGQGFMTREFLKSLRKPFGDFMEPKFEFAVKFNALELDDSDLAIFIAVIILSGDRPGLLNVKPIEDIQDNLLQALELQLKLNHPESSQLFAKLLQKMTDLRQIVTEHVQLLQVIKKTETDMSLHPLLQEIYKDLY
Method in brief: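 Beta-lactamase reporter under UAS control in HEK293H PPARg-bla cells; compound treatment 17 h at 37C. Read-out: fluorescence intensity after 1 h room-temperature incubation with LiveBLAzer B/G FRET substrate.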

[17] = qHTS assay for small molecule activators of the heat shock response signaling pathway (AID 743210; active = well fitted activation curve with a large enough effect in the signal ratio in the repeat runs, with a control signal flat, not every such curve was filed as active; inconclusive = weak or mixed curves; the % refers to the signal ratio;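 note: HeLa cells with beta-lactamase reporter driven by heat shock elements; series mostly up to about 63 µM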)
Method in brief: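 HeLa HSE-bla cells, overnight plating; cpd in DMSO 5 h, 37 C; LiveBLAzer B/G FRET substrate 2.5 h RT; fluorescence intensity read.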

[18] = target: Peroxisome proliferator-activated receptor gamma (Homo sapiens) (UniProt P37231); experiment: qHTS assay to identify small molecule agonists of the peroxisome proliferator-activated receptor gamma (PPARg) signaling pathway (AID 743094; active = well fitted activation curve with a large enough effect in the signal ratio in the repeat runs, not every such curve was filed as active; inconclusive = weak or mixed curves, or effect the other way; inactive = no such curve, though single readings can be large or run the other way; the % refers to the signal ratio)
Method in brief: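 Beta-lactamase FRET fluorescence was the read-out after a 1 h room-temperature substrate step, following 17 h compound treatment at 37C of HEK293H cells expressing a UAS-driven bla reporter responsive to PPARg.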

[19] = qHTS assay for small molecule agonists of the antioxidant response element (ARE) signaling pathway (AID 743202; active = well fitted activation curve with a large enough effect in the signal ratio in the repeat runs, not every such curve was filed as active; inconclusive = weak or mixed curves, or effect the other way; inactive = no such curve, though single readings can be large or run the other way; the % refers to the signal ratio; note: potency is the fitted concentration of half-maximal effect)
Method in brief: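 Quantitative high-throughput format in HepG2 cells bearing an integrated ARE-beta-lactamase reporter. Compound exposure lasted 16 h at 37 C, and fluorescence was read 2 h after adding LiveBLAzer B/G substrate at room temperature.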

Measured: Potency

[Cd+2].[Cl-].[Cl-]
inactive: [3] | [5]
54.9 µM (active) and inactive: Aromatase (Homo sapiens)
active: [1] 24.5 µM and 30.6 µM | [2] 27.5 µM and 38.6 µM | [4] 24.5 µM | [6] 2.19 µM and 3.06 µM | [7] 692 nM and 545 nM

CCCCCCCCCC[N+](C)(C)CCCCCCCCCC
active: [1] 5.96 µM and 12.2 µM | [2] 5.96 µM and 9.69 µM | [8] 10.7 µM and 38.9 µM | [10] 33.5 µM | Aromatase (Homo sapiens) 13.3 µM and 24.3 µM | [4] 21.1 µM and 61.1 µM | [12] 15.5 µM | [7] 43.3 µM | [13] 34.7 µM
inactive: [9] | [11] | [5] | [6]

Cc1cc(C)cc(OP(=O)(Oc2cc(C)cc(C)c2)Oc2cc(C)cc(C)c2)c1
active: [5] 9.84 µM
not listed: [2] | [18] | [19]
inactive: all other assays above

CCCCCCCCCCCCCC[P+](CCCCCC)(CCCCCC)CCCCCC (tested in a mixture with another compound)
inactive: [5]
active: [1] 2.43 µM | [2] 1.54 µM | [8] 7.76 µM | [10] 2.73 µM | [11] 9.69 µM | Aromatase (Homo sapiens) 3.06 µM | [4] 6.11 µM | [6] 27.3 µM | [12] 0.49 µM | [7] 10.9 µM | [13] 3.47 µM

O=[N+]([O-])c1ccc2ccc3cccc4ccc1c2c34
active: [9] 2.75 µM [fluorescent]
not listed: [2] | [10] | [11] | [14] | [16] | [18] | [19]
inactive: all other assays above

Nc1ccccc1C(=O)Oc1ccc2ccccc2c1
active: [15] 4.33 µM | [19] 21.7 µM
not listed: [3] | [5] | [10] | [13] | [14] | [16] | [17]
inactive: all other assays above

CCCCCCCCCCCCCCCCCCn1cc[n+](C)c1
inactive: [9] | [5]
active: [1] 12.1 µM | [2] 5.42 µM | [14] 9.72 µM [inconclusive] | [8] 38.7 µM | [11] 30.5 µM | Aromatase (Homo sapiens) 3.83 µM | [4] 21.6 µM | [7] 15.3 µM | [13] 43.4 µM
